According to PubChem BioAssay (NCATS):
Inconclusive results are not listed. Unmarked numbers belong to inactive results. Calls of active or inactive are those of the source. Calls come from the whole dose curve; as a rule, active = well fitted inhibition curve with a large enough effect; inconclusive = small, poorly fitted or top-dose-only effect; inactive = flat fitted curve, though single readings scatter.

These compounds were tested on NIH3T3 (assay: Cytotoxic Profiling of Annotated Libraries Using Quantitative High-Throughput Screening (AID 1296008; note: nearly all actives have a fitted effect of over 60% in size)). Conditions: Five cell lines viability, CellTiter-Glo ATP luminescence, 48-72 h; max response: active compounds read low.
Procedure, shortened: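 Cells exposed to compounds for 48 or 72 hr at 37 degrees Celsius. Viability read as ATP-coupled luminescence with CellTiter-Glo after 10 min at room temperature.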
% is set by controls: 0 for no effect and ±100 for the full control effect; potency is the fitted concentration of half-maximal effect.

Row | SMILES | max response [%] | Potency | outcome
1 | O=C1C[C@]23C=CCN4CCC5c6cc7c(cc6N1[C@@]5(CC2)C43)OCO7 (stereo partly specified) | -4.65 |  | 
2 | CN(CC1COCCO1)S(=O)(=O)Nc1ccc2ccc3ncc(-c4cnn(C)c4)cc3c(=O)c2c1 (stereo unspecified) |  | 3.26 µM (active) | 
3 | CS(=O)(=O)Nc1ccc2oc3c(OC(F)F)ccc(C(=O)Nc4c(Cl)cncc4Cl)c3c2c1 | -9.63 |  | 
4 | CCn1c(=O)c(-c2ccc(Cl)cc2Cl)cc2cnc(Nc3ccc(N4CCNCC4)c(F)c3)nc21 |  | 1.03 µM (active) | 
5 | COc1ccccc1N1CCN(c2ncnc3n[nH]c(Br)c23)CC1 |  |  | inactive
6 | CCS(=O)c1nc(-c2cccc(OCc3ccccc3)c2)cc(C(F)(F)F)n1 (stereo unspecified) |  | 18.4 µM (active) | 
7 | Cn1cc(-c2ccc3c(c2)CCN3C(=O)Cc2cccc(C(F)(F)F)c2)c2c(N)ncnc21 | -21.2 |  | 
8 | NC(=O)N1CCC(CC(=O)N2CCC(C3c4ncc(Br)cc4CCc4cc(Cl)cc(Br)c43)CC2)CC1 (stereo unspecified) | 2.37 |  | 
9 | CC(C)c1ccc(NC(=O)c2cccs2)c(-c2nc3ccccc3[nH]c2=O)c1 | 0.611 |  | 
10 | Cc1cc(F)ccc1[C@H]1C[C@@H](N2CCN3C(=O)CC[C@H]3C2)CCN1C(=O)N(C)[C@H](C)c1cc(C(F)(F)F)cc(C(F)(F)F)c1 |  |  | inactive
11 | CC(C)n1nc(C#Cc2ccccc2)c2c(N)ncnc21 |  | 11.6 µM (active) | 
